Measured values taken from PubChem BioAssay AID933 (National Center for Advancing Translational Sciences (NCATS), 2007).
Inconclusive results are not listed. Active and inactive are the calls of the source. Calls follow the shape of the dose curve; as a rule, active = well fitted activation curve with a large enough effect in the signal ratio, with a control signal flat; inconclusive = small, poorly fitted or top-dose-only effect, or a change in a side signal; inactive = flat fitted curve, though single readings scatter; the % refers to the signal ratio.

These compounds were tested against Thyrotropin receptor (Homo sapiens) (UniProt P16473) (assay: Secondary Concentration-Response Assay for Agonists of the Thyroid Stimulating Hormone Receptor: HTRF Activity Detection). Conditions: HEK293-TSHR cells, cAMP HTRF ratio, 30 min; series mostly up to 91.7 µM; activation: at the top concentration.
Summary of the method: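 Orthogonal confirmation in a separate TSHR-transfected HEK 293 line: cells in medium with 10 % FCS and 100 uM RO 20-1724 got compound for 30 min at room temperature. cAMP was measured by HTRF (d2-cAMP/anti-cAMP antibody), 615/660 nm emission.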
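For activation in this document: HEK 293 cells stably expressing human TSHR with RO 20-1724 phosphodiesterase inhibitor; % of control where 0% means no effect.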
Potency is read from the fitted curve at half-maximal effect.

Chain of Thyrotropin receptor (Homo sapiens) (P16473 whole entry, looked up): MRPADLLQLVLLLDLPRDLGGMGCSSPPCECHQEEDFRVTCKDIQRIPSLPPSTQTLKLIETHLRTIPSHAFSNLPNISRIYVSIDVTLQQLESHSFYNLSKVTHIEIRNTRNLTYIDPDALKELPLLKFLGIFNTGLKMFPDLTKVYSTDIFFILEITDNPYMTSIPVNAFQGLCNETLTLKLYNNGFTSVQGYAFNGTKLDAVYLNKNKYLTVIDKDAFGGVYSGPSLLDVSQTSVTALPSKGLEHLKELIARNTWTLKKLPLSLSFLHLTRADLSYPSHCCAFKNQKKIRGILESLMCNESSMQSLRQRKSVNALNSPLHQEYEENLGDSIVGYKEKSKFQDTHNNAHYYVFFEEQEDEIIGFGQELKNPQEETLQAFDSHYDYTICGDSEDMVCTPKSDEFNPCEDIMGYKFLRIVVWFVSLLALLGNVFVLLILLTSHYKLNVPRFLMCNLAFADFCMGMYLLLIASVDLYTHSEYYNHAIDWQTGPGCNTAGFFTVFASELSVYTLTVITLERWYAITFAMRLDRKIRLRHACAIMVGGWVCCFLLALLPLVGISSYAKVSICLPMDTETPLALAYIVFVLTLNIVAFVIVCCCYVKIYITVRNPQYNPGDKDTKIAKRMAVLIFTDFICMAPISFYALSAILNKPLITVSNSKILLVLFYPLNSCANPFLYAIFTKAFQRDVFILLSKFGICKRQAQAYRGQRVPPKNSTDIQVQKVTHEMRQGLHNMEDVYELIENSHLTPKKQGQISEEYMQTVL

activation, inactive:
COc1ccc(C2Nc3ccccc3C(=O)N2CCc2ccc(Cl)cc2Cl)cc1COc1ccc(NC(C)=O)cc1 (stereo not given) 2.61%
COc1ccc2c(c1OC)C(=O)N1c3ccccc3C(=O)N(c3ccccc3F)C21 (stereo not given) 2.15%
CCOc1cc(C2Nc3ccccc3C(=O)N2Cc2ccco2)ccc1OCc1ccccc1Cl (stereo not given) 0.379%
CC(=O)Nc1cccc(OCc2cccc(C3Nc4ccccc4C(=O)N3Cc3ccco3)c2)c1 (stereo not given) 2%
CCSCCOC(=O)C1=C(C)N(C)C(=O)NC1c1cc(OC)ccc1OC (stereo not given) 1.56% [at 0.00035 µM]
Cc1ccccc1N1CCN(c2ncnc3c2cnn3Cc2ccc(Cl)cc2)CC1 -0.314% [at 0.00035 µM]
COc1ccc(C2Nc3ccccc3C(=O)N2Cc2ccccc2OC)cc1COc1ccc(NC(C)=O)cc1 (stereo not given) 17.2%
COc1ccc(C2Nc3ccccc3C(=O)N2C2CCCC2)cc1COc1ccc(NC(C)=O)cc1 (stereo not given) 29.4%
Cc1occc1-c1nnc(SCC(=O)NCc2ccc3c(c2)OCO3)n1CC(C)C 0.411% [at 0.00035 µM]
COc1ccc(-c2nc3cccc(OC)c3c(=O)n2Cc2ccccc2)cc1COc1ccc(NC(C)=O)cc1 28.9%
COc1ccc(CN(Cc2ccccc2)C(=O)c2ccc(NC(C)=O)cc2)cc1COc1ccc(NC(C)=O)cc1 12.9%
O=C(c1cc(Br)ccc1O)N(Cc1ccco1)Cc1cccs1 6.91%
CCCS(=O)(=O)N1CCN(C(=O)c2ccc(-c3ccccc3)cc2)CC1 0.323% [at 0.00035 µM]
COc1ccc(C2Nc3ccccc3C(=O)N2Cc2ccccc2)cc1COc1ccc(C)cc1 (stereo not given) 18.2%
COc1ccc(C(=O)N(Cc2ccco2)Cc2cccs2)cc1 4.57%
COc1ccc(C2Nc3ccccc3C(=O)N2c2ccc(C)cc2)cc1COc1ccccn1 (stereo not given) 2%
COc1ccc(-c2ccc(-c3noc(C)n3)c(OC)n2)cc1 -0.214% [at 0.00035 µM]

Potency, active:
COc1ccc(CN(Cc2ccccc2)C(=O)c2ccco2)cc1COc1ccc(NC(C)=O)cc1 15.8 µM
COc1ccc(C(=O)N(Cc2ccccc2)Cc2ccc(OC)c(COc3ccc(NC(C)=O)cc3)c2)cc1 12.6 µM
COc1ccc(C2Nc3ccc(NC(C)=O)cc3C(=O)N2Cc2ccccc2)cc1COc1ccc(NC(C)=O)cc1 (stereo not given) 15.8 µM
